Data from PubChem BioAssay AID588800 (Johns Hopkins Ion Channel Center, 2011).
A number with no mark means an inactive call. Active and inactive are the calls of the source.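 The calls were made as follows: active = peak inhibition of the KCNQ2 potassium channel above 30% at some tested dose, plus a fitted dose response curve; inactive = no inhibition at any dose, or no curve.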

biological target: Potassium voltage-gated channel subfamily KQT member 2 (Rattus norvegicus) (UniProt O88943); assay: blockade of KCNQ2 thallium flux – cell-based, FluxOR thallium flux, CRC set 2, selectivity assay for KCNK9 inhibitor project, SAR follow-up (AID 588800); details: KCNQ2-expressing cells; series mostly up to 30 µM; thallium flux ratio, lower = inhibition: at the top concentration
Sequence (O88943 whole entry, looked up): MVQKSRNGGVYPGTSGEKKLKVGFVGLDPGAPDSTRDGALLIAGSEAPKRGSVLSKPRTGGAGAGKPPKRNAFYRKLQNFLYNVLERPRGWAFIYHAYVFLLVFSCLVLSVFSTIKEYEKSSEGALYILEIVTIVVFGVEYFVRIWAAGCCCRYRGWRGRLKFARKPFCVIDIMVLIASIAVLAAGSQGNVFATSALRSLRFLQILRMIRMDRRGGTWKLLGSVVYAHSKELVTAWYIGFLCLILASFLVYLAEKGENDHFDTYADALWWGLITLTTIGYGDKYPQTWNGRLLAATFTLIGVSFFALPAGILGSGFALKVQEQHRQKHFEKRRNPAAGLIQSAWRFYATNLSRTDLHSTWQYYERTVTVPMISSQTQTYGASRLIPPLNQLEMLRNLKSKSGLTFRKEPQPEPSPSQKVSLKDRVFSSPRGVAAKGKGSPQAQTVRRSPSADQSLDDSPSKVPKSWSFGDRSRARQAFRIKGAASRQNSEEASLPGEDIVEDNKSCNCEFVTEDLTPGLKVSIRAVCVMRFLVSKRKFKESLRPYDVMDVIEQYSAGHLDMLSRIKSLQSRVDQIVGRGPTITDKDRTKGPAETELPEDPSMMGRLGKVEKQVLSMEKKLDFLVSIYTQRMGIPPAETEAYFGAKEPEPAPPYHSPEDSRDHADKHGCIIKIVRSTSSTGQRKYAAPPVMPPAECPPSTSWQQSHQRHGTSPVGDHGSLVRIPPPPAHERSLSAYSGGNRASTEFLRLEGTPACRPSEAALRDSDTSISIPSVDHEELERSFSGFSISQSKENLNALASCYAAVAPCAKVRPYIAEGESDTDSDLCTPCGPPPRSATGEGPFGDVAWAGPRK

| Compound | thallium flux ratio, lower = inhibition | outcome |
| --- | --- | --- |
| CCOc1ccccc1NC(=O)c1cccc(NC(=O)c2ccccc2C)c1 | 0.159 | – |
| CN(C)c1ccc(C(=O)Nc2cccc(NC(=O)c3ccccc3)c2)cc1 | 0.189 | – |
| CC(C1CC2CCC1C2)n1c(C2CCOC2)n[nH]c1=S (stereo unspecified) | 0.177 | – |
| CCOc1ccccc1NC(=O)c1cccc(NC(=O)c2ccccc2OC(F)(F)F)c1 | 0.182 | – |
| CC(C1CC2CCC1C2)n1c(-c2cccc(Cl)c2)n[nH]c1=S (stereo unspecified) | 0.207 | – |
| Cc1cccc(C(=O)Nc2cccc(NC(=O)c3ccccc3C(C)C)c2)c1 | 0.166 | – |
| CCOc1ccccc1NC(=O)c1cccc(NC(=O)C2CCOC2)c1 (stereo unspecified) | 0.201 | – |
| COc1ccccc1C(=O)Nc1cccc(NC(=O)c2ccccc2)c1 | 0.162 | – |
| CCOc1ccccc1NC(=O)c1cccc(NC(=O)c2cccc(Cl)c2)c1 | 0.168 | – |
| Cc1cccc(C(=O)Nc2cccc(NC(=O)c3ccccc3OC(F)(F)F)c2)c1 | 0.178 | – |
| CCOc1ccccc1NC(=O)c1cccc(NC(=O)c2ccc(C)cc2)c1 | 0.179 | – |
| O=C(Nc1cccc(NC(=O)c2ccco2)c1)c1ccccc1 | 0.214 | – |
| O=C(Nc1ccccc1Cl)c1cccc(NC(=O)C2CCCC2)c1 | 0.161 | – |
| COc1ccccc1NC(=O)c1cccc(NC(=O)C2CCCC2)c1 | 0.19 | – |
| CC(C1CC2CCC1C2)n1c(-c2ccc(Cl)cc2)n[nH]c1=S (stereo unspecified) | 0.206 | – |
| CCOc1ccccc1NC(=O)c1cccc(NC(=O)c2cccc(C)c2)c1 | 0.176 | – |
| O=C(Nc1cccc(NC(=O)c2cccc(C(F)(F)F)c2)c1)c1ccccc1 | 0.145 | – |
| COc1ccccc1NC(=O)c1cccc(NC(=O)c2ccccc2)c1 | 0.168 | – |

| Compound | thallium flux ratio, lower = inhibition | outcome |
| --- | --- | --- |
| O=C(Nc1cccc(NC(=O)c2cccnc2)c1)c1ccccc1 | 0.218 | – |
| Cc1cccc(C(=O)Nc2cccc(NC(=O)c3cccc(Cl)c3)c2)c1 | 0.163 | – |
| CCOc1cccc(NC(=O)c2cccc(NC(=O)C3CCCC3)c2)c1 | 0.125 | – |
| O=C(Nc1cccc(NC(=O)c2ccc(C(F)(F)F)cc2)c1)c1ccccc1 | – | inactive |
| O=C(Nc1cccc(NC(=O)c2cccs2)c1)c1ccccc1 | 0.191 | – |
| CCOc1ccccc1NC(=O)c1cccc(NC(=O)C2CCCCC2)c1 | 0.19 | – |
| CCOc1ccccc1NC(=O)c1cccc(NC(=O)c2ccccc2OC)c1 | 0.178 | – |
| COc1ccccc1NC(=O)c1cccc(NC(=O)c2ccccc2C(F)(F)F)c1 | 0.178 | – |
| COc1ccccc1C(=O)Nc1cccc(NC(=O)c2ccccc2C)c1 | 0.166 | – |
| CCOc1ccccc1C(=O)Nc1cccc(NC(=O)c2ccccc2C(F)(F)F)c1 | 0.177 | – |
| O=C(Nc1cccc(NC(=O)c2ccc(F)cc2)c1)c1ccccc1 | 0.185 | – |
| CCOc1ccccc1NC(=O)c1cccc(NC(=O)c2ccc(OC)cc2)c1 | 0.172 | – |
| Cc1cccc(C(=O)Nc2cccc(NC(=O)c3ccccc3Cl)c2)c1 | 0.173 | – |
| Cc1cccc(C(=O)Nc2cccc(NC(=O)c3ccccc3)c2)c1 | 0.196 | – |
| Cc1cccc(C(=O)Nc2cccc(NC(=O)c3ccc(C(F)(F)F)cc3)c2)c1 | 0.16 | – |
| O=C(Nc1cccc(NC(=O)c2cccc(F)c2)c1)c1ccccc1 | 0.2 | – |
| COc1ccccc1NC(=O)c1cccc(NC(=O)c2ccccc2OC)c1 | 0.172 | – |
| CCOc1ccccc1NC(=O)c1cccc(NC(=O)CC2CCCC2)c1 | 0.159 | – |
